RORg inh: inhibitors of mouse ROR gamma transcriptional activity. Potency, µM (top dose mostly 53.6 µM), inactives show at the top dose activity change, negative = inhibition, most hits filed as inhibitors. P51450. AID 2551. Drosophila S2 Gal4-RORgamma UAS-luciferase reporter, 20 h. 5.4% of 310,000 active; note: nearly all actives have a fitted effect of over 60% in size
Target sequence (P51450 whole entry, looked up, the tested form may be a part): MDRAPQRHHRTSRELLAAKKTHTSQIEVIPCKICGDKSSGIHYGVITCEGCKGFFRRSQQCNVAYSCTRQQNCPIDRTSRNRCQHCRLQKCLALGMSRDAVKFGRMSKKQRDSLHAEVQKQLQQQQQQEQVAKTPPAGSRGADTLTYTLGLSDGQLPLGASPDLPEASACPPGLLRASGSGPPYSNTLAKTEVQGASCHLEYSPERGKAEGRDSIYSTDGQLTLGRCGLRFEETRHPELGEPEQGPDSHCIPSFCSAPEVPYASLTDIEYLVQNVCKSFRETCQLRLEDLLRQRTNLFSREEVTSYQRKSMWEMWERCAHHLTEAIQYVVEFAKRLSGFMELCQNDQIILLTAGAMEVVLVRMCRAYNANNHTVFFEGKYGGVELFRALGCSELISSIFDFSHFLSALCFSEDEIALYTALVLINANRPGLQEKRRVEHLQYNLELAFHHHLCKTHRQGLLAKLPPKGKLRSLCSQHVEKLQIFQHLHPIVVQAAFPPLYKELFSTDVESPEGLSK
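Using a luciferase readout, inhibitors were identified by reduced reporter activity in Drosophila cells coexpressing a copper-inducible Gal4–ROR gamma fusion and UAS-driven Photinus luciferase, incubated 20 hr after 700 uM copper sulfate.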
Tau fluor counter: counter-screen for tau fibril formation inhibitors; tau K18 P301L Alexa594 fluorescence, heparin fibrillization; 0.93% of 280,000 active; Potency, µM (series often up to 57.7 µM), without a hit: at the top dose activity change, negative = decrease; note: nearly all actives have a fitted effect of over 55% in size
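Human K18 P301L tau (15 uM unlabeled plus 0.24 uM Alexa 594-labeled, final) in 100 mM sodium acetate pH 7 was mixed with compound and 20 uM heparin and incubated 6 hr at 37 C.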
Tau fibril ThT: blocks human tau fibril formation measured by thioflavin T; P10636; recombinant tau K18 P301L (four-repeat tau fragment), heparin-induced fibrillization, ThT fluorescence; Potency, µM (top dose mostly 57.4 µM), inactives show at the top dose activity, negative = inhibition, actives largely listed as inhibitors; 2.1% of 270,000 active; AID 1460; note: nearly all actives have a fitted effect of over 55% in size
Target sequence (P10636 561-689 P618L limits assumed): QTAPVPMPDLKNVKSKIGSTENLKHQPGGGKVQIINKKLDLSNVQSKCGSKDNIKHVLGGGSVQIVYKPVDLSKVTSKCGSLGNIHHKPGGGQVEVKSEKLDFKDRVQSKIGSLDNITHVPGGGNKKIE
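In this qHTS, human K18 P301L tau is incubated with compound and heparin for 6 hr at 37 C, and Thioflavin T fluorescence then reports fibril load.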
Gal4-VP16 FLuc: Gal4-VP16 reporter inhibition counter-screen | Drosophila S2 Gal4-VP16 UAS-luciferase, luminescence, 20 h | 3.5% of 310,000 active | Potency, µM (highest dose often 53.6 µM), without a hit: top-dose activity, negative = inhibition, actives largely listed as inhibitors;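 note: Gal4-VP16 expression switched on by copper sulfate through the metallothionein promoter; nearly all actives have a fitted effect of over 50% in size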
Tau FP inhib: blocks human tau fibril formation measured by polarization | Potency, µM (doses to about 57.7 µM), without a hit: at the highest dose activity, negative = inhibition, actives largely listed as inhibitors | 0.39% of 280,000 active | K18 P301L tau heparin fibrillization, Alexa594 FP, 6 h | AID 1468; note: nearly all actives have a fitted effect of over 55% in size
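Recombinant K18 P301L […], labeled with Alexa 594 at 0.24 uM over 15 uM unlabeled; heparin inducer 20 uM final; 37 C, 6 hr; FP endpoint.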
* = called active by the depositor; ? = inconclusive; nt = not tested or not shown; [ ] = another dose, or the depositor's remark. A selection: hits, their analogues and other compounds. The true share with any hit is near 7.3%. Calls come from the whole dose curve; as a rule, active = well fitted curve in the direction sought with a large enough effect; inconclusive = small, poorly fitted or top-dose-only effect, or another doubt; inactive = no such curve, though single readings can be large; an effect the other way counts as inactive or inconclusive. % is set by controls: 0 for no effect and ±100 for the full control effect; potency is the fitted concentration of half-maximal effect.

SMILES	RORg inh	Tau fluor counter	Tau fibril ThT	Gal4-VP16 FLuc	Tau FP inhib
O=[N+]([O-])c1cccc(NC(=S)N2CCN(c3ccccn3)CC2)c1	0%	nt	nt	15%	nt
Cc1cc(C)nc(NS(=O)(=O)c2ccc(NC(=O)CSc3nc4ccccc4[nH]3)cc2)n1	23%	-10%	-2%	4µM*	-3%
Cc1cccc(C(=O)Oc2csc(=S)n2C(=O)c2cccc(C)c2)c1	?	-24%	13µM*	-26%	-15%
CCCn1c(NC(=O)c2cccc(C)c2C)nc2ccccc21	2µM*	-17%	-18%	2.2µM*	5%
Cc1ccc(F)c(NC(=S)Nc2cccc3ccccc23)c1	11µM*	nt	nt	?	nt
COc1cccc(C(=O)Nc2nnc(-c3ccc(Cl)cc3)o2)c1	?	9%	-5%	1.6µM*	-4%
CNC(=O)NC1CCCc2ccccc21 (centres undefined)	?	-5%	-3%	1%	-9%
COc1ccc(-c2nc(SCC(=O)NCCc3ccc(OC)c(OC)c3)n[nH]2)cc1	nt	1%	?	nt	-1%
CC(C1CC1)N(Cc1ccccc1)C(=S)Nc1ccccc1 (centres undefined)	11µM*	3%	5%	?	-2%
CCOC(=O)c1c(C)oc2c1c1c(c3ccccc32)OCN(Cc2cccnc2)C1	1.8µM*	?	18µM*	7.9µM*	?
CCOC(=O)c1c(NC(=O)COc2ccc(Cl)cc2Cl)sc2c1CCCCC2	nt	1%	4%	nt	0%
Cc1ccc(NC(=S)NC2CCSc3ccccc32)cc1 (centres undefined)	-102%	nt	nt	5.6µM*	nt
COCCNC(=O)[C@H]1N2C(=O)c3ccccc3C2SC1(C)C (some centres undefined)	2%	nt	nt	-6%	nt
O=C(O)c1cc(-c2cc(C(=O)O)c3ccccc3n2)nc2ccccc12	2%	nt	nt	1%	nt
[O-]/C(=C(\C(=S)Nc1cccc2ccccc12)[n+]1ccccc1)c1ccc(Cl)s1	20µM*	8%	7%	?	5%
COc1ccccc1C(=O)NCCC(=O)Nc1ncccc1C	5.6µM*	nt	nt	8.9µM*	nt
Cc1cc(C)c(S(=O)(=O)N2CCCC(C(=O)NC3CCCC3)C2)c(C)c1 (centres undefined)	2%	nt	nt	5%	nt
O=C(COc1ccc(F)cc1Br)N1CCc2ccccc21	0%[0.365 µM]	-2%	?	nt	6%
CCCNC(=O)OC[C@H]1O[C@@H](CCO/N=C\[C@@H](NS(=O)(=O)c2ccc(C)cc2)[C@H](C)/C=C\CC(=O)OC)C=C[C@@H]1Oc1ccc(OC)cc1	-3%[10 µM]	-8%[11.6 µM]	-3%[11.5 µM]	4%[10 µM]	2%[11.6 µM]
CCOC(=O)Cc1c(C)nc2c(-c3ccccc3)c(C)[nH]n2c1=O	34%	-1%	2%	2%	-5%
Cc1ccccc1OCCn1cc(C(=O)O)c2ccccc21	38%	1%	0%	?	3%
COC(=O)[C@@]1(Cc2ccccc2-c2ccco2)C=C[C@H](C)[C@@H](c2ccccc2)N1C(=O)C(F)(F)F	?	-7%	-13%	0%	-5%
Cc1ccccc1CCN1CCCC(CN(C)C(=O)c2ccc3ncccc3c2)C1 (centres undefined)	-29%	nt	nt	-9%	nt
CC1CCCCN1S(=O)(=O)c1ccc(NC(=O)c2cccc(-n3cnnn3)c2)cc1 (centres undefined)	7%[10 µM]	18µM*[quencher]	9%	1%	?
Cc1ccc(N2C(=O)C(Cl)=C(NCCO)C2=O)c(C)c1	26%	?	?	0%	?
SMILES	RORg inh	Tau fluor counter	Tau fibril ThT	Gal4-VP16 FLuc	Tau FP inhib
O=C(CN1CCN(Cc2ccccc2)CC1)N/N=C/c1ccco1	38%	-11%	-9%	-6%	-8%
COc1ccc(C(=O)NC(C)CCn2cccn2)cc1OC1CCN(C(C)C)CC1 (centres undefined)	3%	nt	nt	1%	nt
Cc1cc(N)n2ncc(-c3cccc(Br)c3)c2n1	24%	16µM*[quencher]	?	27%	2%
COc1cc(CNC(C)(C)CO)cc(Br)c1OCc1ccccc1	1%	4%	-2%	0%	3%
Cc1cc(C)nc(SCC(=O)NN)n1	8.9µM*	-2%	-9%	-9%	-6%
Cc1ccc2nc(-c3ccc(NC(=O)CSCC(=O)O)cc3)sc2c1	11µM*	-4%	12%	-26%	4%
CCC1(C)Cc2nc3[nH]c(=S)n(-c4ccccc4C)c(=O)c3cc2CO1 (centres undefined)	6.3µM*	-11%	-11%	10µM*	-1%
CCCSc1nc2sc3c(c2c(=O)n1Cc1ccccc1)CC(C)(CC)OC3 (centres undefined)	nt	-9%	-12%	nt	1%
CC(/C=N/NC(=O)c1cccnc1)=C\c1ccccc1	19%	-11%	-7%	-18%	6%
CCC(C)Nc1nc(SC(C(C)=O)C(C)=O)nc(N(C)C)n1 (centres undefined)	13µM*	-2%	-6%	?	4%
Cc1cc(/C=N/Nc2ncnc(N)c2[N+](=O)[O-])c(C)n1-c1ccccc1	6.3µM*	-12%	?	6.3µM*	5%
O=C(NC(=S)NCC1COc2ccccc2O1)c1ccccc1 (centres undefined)	-24%	-29%	-11%	3%	-5%
Cc1cccc(NC(=S)NC(=O)Cc2ccccc2)c1C	4µM*	nt	nt	4.5µM*	nt
N#CCc1ccccc1[N+](=O)[O-]	5%	nt	nt	0%	nt
CSc1nc(-c2ccccc2)nc(NC(=O)c2ccccc2)c1C(C)=O	15%	-22%	-7%	-15%	-8%
O=C1/C(=N\S(=O)(=O)c2cccs2)C([n+]2ccc(CCCc3ccccc3)cc2)=C([O-])c2ccccc21	-19%	?	2.8µM*	?	3%
C=CCNC(=S)N/N=C(\C)c1cc(OC)c(OC)c(OC)c1	2µM*	-2%	-8%	4.5µM*	4%
O=[N+]([O-])c1cccc(C=Nc2cccc3ccccc23)c1O	1.6µM*	nt	nt	-16%	nt
CCOC(=O)c1cc2c(C)n(-c3ccc(OCC)cc3)c(C)c2ccc1=O	?	-5%	?	-10%	0%
CN(C)/C=C/c1c([N+](=O)[O-])c2ccc(O)cc2n1-c1ccccc1	14%	16µM*[quencher]	13µM*	-2%	?
CCCNC(=S)Nc1cc2oc3ccccc3c2cc1OC	4.5µM*	nt	nt	7.1µM*	nt
CCCCC/C=C\C/C=C\CCCCCCCCCC(=O)NCCCC(=O)O	19%	-5%	0%	-2%	-2%
Cc1onc(-c2ccccc2Cl)c1C(=O)NC(=S)Nc1ccc(C(C)(C)C)cc1	7.9µM*	-15%	nt	13µM*	-9%
COc1ccccc1NC(=S)NCCSc1ccc(C)cc1	13µM*	?	-7%	11µM*	0%
COc1ccc(Nc2nc(-c3sc(C)nc3C)cs2)cc1	8%	nt	nt	-7%	nt
COc1cccc(-c2csc(N3CCN(C(=O)Nc4ccc(Cl)cc4)CC3)n2)c1	7%	?	?	1%	-6%
O=Cc1c(NCCN2CCCC2)c2ccccc2[nH]c1=O	-5%	nt	nt	-7%	nt
